Measurements reported in the supplement of paper PMC10849652.
Of roughly 7,900 targets only a part is listed; those with a hit were picked by preference. About 0.6% of all pairs of compound and target were hits.

What was measured:
Test in all cases: log2 fold change, soluble protein after heating vs DMSO (PISA); higher = thermal stabilisation; K562 cells, 10 uM, 30 min; active = over 0.2 and 3.5 SD of the protein, either way, in both replicates (recomputed)
[1] = compound: C#Cc1cccc(Nc2ncnc3cc(OCCOC)c(OCCOC)cc23)c1 [erlotinib]
In short: (§1)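 K562 cells at 2×10^6 cells/mL were treated for 30 min with 10 μM compound, and aliquots were heated for 3 min over 48°C-58°C before pooling. Extraction used PBS with 0.5% NP-40 at 4°C, and soluble protein was the supernatant after 21,000xg for 90 min, measured by TMTpro 16plex LC-MS/MS with channel sums equalised. Thermal stability values, relative to control samples and from duplicates, are log2 fold changes.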

[2] = compound: C/C(=N\NC(=O)C1=CC(=CC=C1)S(=O)(=O)N2CCOCC2)/C3=C(C=CC(=C3)Cl)O
In short: as §1

[3] = compound: C1=CC(=C(C=C1Cl)C2=NC3=NC=CN=C3C(=N2)NC4=CC=NC=C4)F
In short: as §1

[4] = compound: C1=CC(=CC=C1C2=NC3=C(N2)C=C(C=C3)C(=O)N)OC4=CC=C(C=C4)Cl
In short: as §1

[5] = compound: C1=CC2=C(C=CC(=C2)/C=C\3/C(=O)NC(=NCC4=CC=CS4)S3)N=C1
In short: as §1

[6] = compound: C1=CC2=NC=CN=C2C=C1/C=C/3\C(=O)NC(=O)S3
In short: as §1

[7] = compound: C1=CC=C(C=C1)C2=NC(=C(N2)C3=CC=NC=C3)C4=CC(=C(C=C4)Cl)O
In short: as §1

[8] = compound: C1=CC=C2C(=C1)C3=NNC4=CC=CC(=C43)C2=O
In short: as §1

[9] = compound: C1CCN(C1)C(=O)NC2=CC=CC(=C2)NC3=NC=C(C(=N3)NCCC4=CN=CN4)Br
In short: as §1

[10] = compound: C1CN(CCC1(CC2=CC=C(C=C2)Cl)N)C3=NC=NC4=C3C=CN4
In short: as §1

[11] = compound: C1COCCN1CCN2C3=CC=CC=C3N=C2NC(=O)C4=CC(=CC=C4)[N+](=O)[O-] [IRAK-1-4 Inhibitor I]
In short: as §1

[12] = compound: C=CC(=O)N1CCC[C@@H](n2nc(-c3ccc(Oc4ccccc4)cc3)c3c(N)ncnc32)C1 [ibrutinib]
In short: as §1

[13] = compound: CC(=O)c1cnc2ccc(-c3cc(Cl)c(O)c(Cl)c3)nc2c1N[C@H]1CC[C@H](CN(C)C)CC1
In short: as §1

[14] = compound: CC(C)(C)Cn1c(N)nc2ccc(-c3[nH]c(C(C)(C)C)nc3-c3ccc(F)cc3)nc21 [ralimetinib]
In short: as §1

[15] = compound: CC(C)(O)CC(=O)NCCn1ccc2ncnc(Nc3ccc(Oc4cccc(C(F)(F)F)c4)c(Cl)c3)c21
In short: as §1

[16] = compound: CC(C)C1=C2N=C(C=C(N2N=C1)NCC3=CC=CC=C3)NCCCCCCN
In short: as §1

[17] = compound: CC(C)C[C@@H](C=O)NC(=O)[C@H](CC(C)C)NC(=O)[C@H](CC(C)C)NC(=O)OCc1ccccc1
In short: as §1

[18] = compound: CC(C)N(C[C@H]1O[C@@H](n2cnc3c(N)ncnc32)[C@H](O)[C@@H]1O)[C@H]1C[C@@H](CCc2nc3cc(C(C)(C)C)ccc3[nH]2)C1 [pinometostat]
In short: as §1

[19] = compound: CC1=C(C(CC(=O)N1)C2=CC=C(C=C2)C(F)(F)F)C(=O)NC3=C(C=C4C(=C3)C=NN4)F
In short: as §1

[20] = compound: CC1=C(C2=C(C=C1)C(=O)C3=CC=CC=C3N2CCCN)C
In short: as §1

Measured: log2 fold change

PDIK1L (UniProt Q8N165)
Sequence of UniProt Q8N165 (Q8N165 whole entry, looked up): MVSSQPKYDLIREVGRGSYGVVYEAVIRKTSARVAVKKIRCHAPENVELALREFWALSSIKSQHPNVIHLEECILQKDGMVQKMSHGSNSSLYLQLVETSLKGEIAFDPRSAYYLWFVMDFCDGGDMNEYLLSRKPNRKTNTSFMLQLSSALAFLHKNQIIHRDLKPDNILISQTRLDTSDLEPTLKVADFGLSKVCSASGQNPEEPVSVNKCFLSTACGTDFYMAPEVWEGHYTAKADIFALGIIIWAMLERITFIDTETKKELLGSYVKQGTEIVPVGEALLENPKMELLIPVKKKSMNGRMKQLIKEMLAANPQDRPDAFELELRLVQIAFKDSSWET
inactive: [1] -0.075 | [2] 0.083 | [3] -0.031 | [4] -0.052 | [5] 0.034 | [6] 0.115 | [7] -0.034 | [8] 0.197 | [9] 0.023 | [10] -0.007 | [11] -0.006 | [12] -0.205 | [14] -0.173 | [15] 0.032 | [16] -0.139 | [17] 0.091 | [18] -0.012 | [19] 0.052 | [20] -0.197
active: [13] -0.693

PPP1R12A (UniProt O14974)
Sequence of UniProt O14974 (O14974 whole entry, looked up): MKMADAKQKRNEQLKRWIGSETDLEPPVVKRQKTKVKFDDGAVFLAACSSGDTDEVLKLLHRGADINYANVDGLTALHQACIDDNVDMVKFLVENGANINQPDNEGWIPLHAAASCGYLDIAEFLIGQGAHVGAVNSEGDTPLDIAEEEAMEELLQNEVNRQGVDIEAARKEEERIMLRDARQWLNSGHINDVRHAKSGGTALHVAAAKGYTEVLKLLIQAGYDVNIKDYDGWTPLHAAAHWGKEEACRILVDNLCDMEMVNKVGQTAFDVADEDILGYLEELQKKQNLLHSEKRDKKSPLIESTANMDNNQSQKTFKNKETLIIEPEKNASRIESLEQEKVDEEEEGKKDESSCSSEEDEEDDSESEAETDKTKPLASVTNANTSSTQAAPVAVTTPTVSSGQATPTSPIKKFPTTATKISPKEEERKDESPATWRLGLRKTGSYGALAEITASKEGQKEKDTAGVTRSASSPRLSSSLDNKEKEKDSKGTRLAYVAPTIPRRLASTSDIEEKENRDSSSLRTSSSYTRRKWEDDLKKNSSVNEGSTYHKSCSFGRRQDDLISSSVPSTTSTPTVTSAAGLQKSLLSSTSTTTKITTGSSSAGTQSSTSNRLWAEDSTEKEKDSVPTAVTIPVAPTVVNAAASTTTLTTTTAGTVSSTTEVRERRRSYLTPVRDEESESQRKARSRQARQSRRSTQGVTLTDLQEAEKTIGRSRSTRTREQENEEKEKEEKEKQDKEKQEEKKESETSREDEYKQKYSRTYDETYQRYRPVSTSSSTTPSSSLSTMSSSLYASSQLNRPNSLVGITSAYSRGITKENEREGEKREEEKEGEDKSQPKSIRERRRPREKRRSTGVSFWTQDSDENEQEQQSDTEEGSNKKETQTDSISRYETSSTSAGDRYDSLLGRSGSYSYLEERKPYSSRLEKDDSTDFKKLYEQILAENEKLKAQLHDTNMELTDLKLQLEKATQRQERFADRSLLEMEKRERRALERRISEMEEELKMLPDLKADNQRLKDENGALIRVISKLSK
inactive: [1] 0.004 | [2] 0.044 | [3] 0.023 | [4] 0.023 | [5] -0.188 | [6] 0 | [7] 0.035 | [8] -0.067 | [9] -0.074 | [11] -0.013 | [12] -0.022 | [14] 0 | [15] 0 | [16] -0.119 | [17] -0.014 | [18] -0.003 | [20] -0.01
active: [10] -0.485 | [13] -0.666 | [19] -0.514

PMPCA (UniProt Q10713)
Sequence of UniProt Q10713 (Q10713 whole entry, looked up): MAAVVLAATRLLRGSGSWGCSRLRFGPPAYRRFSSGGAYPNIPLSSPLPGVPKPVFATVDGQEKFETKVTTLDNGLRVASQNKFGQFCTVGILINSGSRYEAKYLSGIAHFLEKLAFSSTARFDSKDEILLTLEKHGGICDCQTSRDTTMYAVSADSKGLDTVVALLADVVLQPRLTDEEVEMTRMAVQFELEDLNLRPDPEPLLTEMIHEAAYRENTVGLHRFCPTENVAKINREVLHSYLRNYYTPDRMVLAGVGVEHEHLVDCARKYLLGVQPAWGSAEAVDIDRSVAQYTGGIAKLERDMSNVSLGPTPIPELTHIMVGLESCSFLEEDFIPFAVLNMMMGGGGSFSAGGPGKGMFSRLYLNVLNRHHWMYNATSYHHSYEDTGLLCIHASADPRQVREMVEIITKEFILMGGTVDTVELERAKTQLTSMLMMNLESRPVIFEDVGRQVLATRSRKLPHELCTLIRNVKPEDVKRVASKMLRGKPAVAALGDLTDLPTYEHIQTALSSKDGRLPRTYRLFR
inactive: [1] -0.014 | [2] 0.005 | [3] 0.064 | [4] 0.016 | [5] 0.03 | [6] -0.014 | [7] 0.07 | [8] 0.065 | [9] -0.026 | [10] 0.011 | [11] 0.016 | [12] -0.008 | [13] -0.029 | [14] 0.057 | [15] -0.155 | [16] 0.097 | [17] -0.003 | [18] -0.015 | [19] -0.034 | [20] 0.055

PPP4R3B (UniProt Q5MIZ7)
Sequence of UniProt Q5MIZ7 (Q5MIZ7 whole entry, looked up): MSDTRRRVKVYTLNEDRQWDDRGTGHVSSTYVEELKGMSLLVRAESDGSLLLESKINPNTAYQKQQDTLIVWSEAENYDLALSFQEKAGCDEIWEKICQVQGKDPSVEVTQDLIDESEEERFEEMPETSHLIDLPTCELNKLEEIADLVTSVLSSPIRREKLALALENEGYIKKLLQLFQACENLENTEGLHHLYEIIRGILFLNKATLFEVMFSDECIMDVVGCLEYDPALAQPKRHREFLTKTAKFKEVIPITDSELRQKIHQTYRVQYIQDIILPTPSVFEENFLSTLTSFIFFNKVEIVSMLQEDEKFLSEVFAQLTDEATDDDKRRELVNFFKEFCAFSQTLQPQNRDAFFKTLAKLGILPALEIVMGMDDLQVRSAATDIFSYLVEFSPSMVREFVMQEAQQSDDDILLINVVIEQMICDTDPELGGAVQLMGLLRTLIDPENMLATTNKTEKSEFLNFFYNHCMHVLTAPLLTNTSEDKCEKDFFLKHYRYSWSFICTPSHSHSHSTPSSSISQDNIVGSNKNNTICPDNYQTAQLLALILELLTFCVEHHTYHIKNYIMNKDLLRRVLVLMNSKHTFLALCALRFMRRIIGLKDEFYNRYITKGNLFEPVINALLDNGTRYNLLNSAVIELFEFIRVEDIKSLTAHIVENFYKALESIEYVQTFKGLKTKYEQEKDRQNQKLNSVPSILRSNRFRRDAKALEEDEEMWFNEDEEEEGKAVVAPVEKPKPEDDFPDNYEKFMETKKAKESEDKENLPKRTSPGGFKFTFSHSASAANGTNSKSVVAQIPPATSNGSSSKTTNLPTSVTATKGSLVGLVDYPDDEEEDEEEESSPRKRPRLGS
inactive: [1] 0.022 | [2] 0.023 | [3] 0.013 | [4] -0.023 | [5] 0.083 | [6] 0.028 | [7] -0.023 | [8] -0.019 | [9] -0.003 | [10] -0.027 | [11] 0.027 | [12] -0.024 | [13] -0.018 | [14] -0.014 | [15] 0.095 | [16] -0.069 | [17] -0.023 | [18] -0.021 | [19] 0.034 | [20] -0.069

PRUNE1 (UniProt Q86TP1)
Sequence of UniProt Q86TP1 (Q86TP1 whole entry, looked up): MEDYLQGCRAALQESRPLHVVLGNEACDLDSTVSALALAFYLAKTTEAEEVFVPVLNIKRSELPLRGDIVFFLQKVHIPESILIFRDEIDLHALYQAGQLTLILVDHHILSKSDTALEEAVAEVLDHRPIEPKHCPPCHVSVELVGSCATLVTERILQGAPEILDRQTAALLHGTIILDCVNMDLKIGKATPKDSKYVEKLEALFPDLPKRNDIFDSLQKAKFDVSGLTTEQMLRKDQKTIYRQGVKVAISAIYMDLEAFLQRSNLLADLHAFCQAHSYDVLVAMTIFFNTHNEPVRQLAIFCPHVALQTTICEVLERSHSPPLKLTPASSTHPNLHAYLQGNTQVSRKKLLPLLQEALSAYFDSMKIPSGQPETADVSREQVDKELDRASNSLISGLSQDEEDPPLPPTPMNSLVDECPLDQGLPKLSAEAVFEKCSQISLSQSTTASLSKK
inactive: [1] 0.002 | [2] 0.063 | [3] 0.062 | [4] 0.03 | [5] -0.034 | [6] -0.016 | [7] 0.051 | [8] 0.045 | [9] -0.079 | [10] -0.005 | [11] 0.049 | [12] -0.058 | [13] 0.012 | [14] 0.017 | [15] -0.037 | [16] -0.129 | [17] 0.04 | [18] 0.08 | [19] -0.019 | [20] -0.021

PPP2R5C isoform 5 (UniProt Q13362)
inactive: [1] 0.028 | [2] 0.021 | [3] 0.015 | [4] -0.014 | [5] 0.009 | [6] -0.036 | [7] 0.004 | [8] 0.047 | [9] -0.018 | [10] -0.002 | [11] -0.023 | [12] 0.041 | [13] -0.059 | [14] -0.044 | [15] -0.072 | [16] -0.061 | [17] 0.031 | [18] 0.011 | [19] 0.005 | [20] -0.018

PDS5B (UniProt Q9NTI5)
Sequence of UniProt Q9NTI5 (Q9NTI5 whole entry, looked up): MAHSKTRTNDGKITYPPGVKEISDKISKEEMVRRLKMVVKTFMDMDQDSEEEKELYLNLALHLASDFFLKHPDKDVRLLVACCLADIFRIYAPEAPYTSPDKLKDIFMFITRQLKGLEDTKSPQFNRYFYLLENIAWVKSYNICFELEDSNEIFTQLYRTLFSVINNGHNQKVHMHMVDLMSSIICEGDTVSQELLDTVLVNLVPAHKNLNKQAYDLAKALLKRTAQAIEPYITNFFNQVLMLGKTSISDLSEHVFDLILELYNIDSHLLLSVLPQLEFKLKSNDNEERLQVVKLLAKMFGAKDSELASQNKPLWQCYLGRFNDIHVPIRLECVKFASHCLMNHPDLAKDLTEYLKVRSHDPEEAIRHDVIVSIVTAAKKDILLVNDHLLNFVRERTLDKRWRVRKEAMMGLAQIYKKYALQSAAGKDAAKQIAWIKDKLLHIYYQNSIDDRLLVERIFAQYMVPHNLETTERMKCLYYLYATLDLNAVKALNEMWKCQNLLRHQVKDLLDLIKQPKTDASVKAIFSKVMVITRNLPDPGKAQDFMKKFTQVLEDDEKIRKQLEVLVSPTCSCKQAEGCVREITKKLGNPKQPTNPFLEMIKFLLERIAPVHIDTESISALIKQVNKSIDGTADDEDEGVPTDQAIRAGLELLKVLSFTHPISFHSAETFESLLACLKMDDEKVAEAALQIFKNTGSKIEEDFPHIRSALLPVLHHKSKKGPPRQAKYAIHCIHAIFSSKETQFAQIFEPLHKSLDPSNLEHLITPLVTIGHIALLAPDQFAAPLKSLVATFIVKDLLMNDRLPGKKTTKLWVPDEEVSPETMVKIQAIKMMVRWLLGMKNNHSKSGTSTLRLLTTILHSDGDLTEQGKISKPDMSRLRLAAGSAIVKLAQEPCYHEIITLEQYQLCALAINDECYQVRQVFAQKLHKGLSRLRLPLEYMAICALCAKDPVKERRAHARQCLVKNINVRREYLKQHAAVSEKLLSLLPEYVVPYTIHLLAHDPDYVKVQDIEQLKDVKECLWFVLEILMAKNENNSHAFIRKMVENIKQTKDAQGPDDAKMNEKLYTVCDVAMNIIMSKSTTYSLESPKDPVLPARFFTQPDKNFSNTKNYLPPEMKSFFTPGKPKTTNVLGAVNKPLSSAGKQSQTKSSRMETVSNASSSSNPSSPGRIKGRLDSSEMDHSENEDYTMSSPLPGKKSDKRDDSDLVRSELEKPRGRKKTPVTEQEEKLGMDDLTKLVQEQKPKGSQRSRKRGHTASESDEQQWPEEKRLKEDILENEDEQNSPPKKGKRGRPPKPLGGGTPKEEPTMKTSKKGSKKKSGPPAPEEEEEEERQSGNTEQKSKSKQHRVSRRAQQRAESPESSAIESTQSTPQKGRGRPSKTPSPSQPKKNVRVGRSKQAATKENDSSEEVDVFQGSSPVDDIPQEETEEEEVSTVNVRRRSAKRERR
inactive: [1] -0.023 | [2] 0.002 | [3] 0.001 | [4] 0.043 | [5] 0.092 | [6] 0.12 | [7] 0.061 | [8] 0.013 | [9] -0.302 | [10] -0.287 | [11] -0.184 | [12] -0.102 | [13] -0.052 | [14] -0.01 | [15] -0.093 | [16] -0.166 | [17] 0.124 | [18] 0.093 | [19] -0.078 | [20] 0.02

PIR (UniProt O00625)
Sequence of UniProt O00625 (O00625 whole entry, looked up): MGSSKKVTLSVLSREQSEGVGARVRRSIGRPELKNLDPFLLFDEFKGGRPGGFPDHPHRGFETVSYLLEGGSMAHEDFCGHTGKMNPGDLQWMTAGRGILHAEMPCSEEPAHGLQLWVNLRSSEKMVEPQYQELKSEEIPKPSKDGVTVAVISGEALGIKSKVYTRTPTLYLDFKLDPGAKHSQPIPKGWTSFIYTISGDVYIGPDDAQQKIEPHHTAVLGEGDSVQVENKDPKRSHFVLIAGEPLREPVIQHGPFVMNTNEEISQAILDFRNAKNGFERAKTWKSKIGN
active: [4] 0.464 | [8] 0.225
inactive: [1] -0.027 | [2] -0.058 | [3] 0.025 | [5] 0.111 | [6] 0.031 | [7] -0.027 | [9] -0.053 | [10] -0.002 | [11] -0.016 | [12] 0.019 | [13] 0.016 | [14] -0.056 | [15] 0.073 | [16] 0.011 | [17] -0.042 | [18] -0.01 | [19] 0.015 | [20] 0.037
